Hits are enriched below; roughly 21% of the tested compounds scored in any of these assays.
Shiga inhibitor = A qHTS for Small Molecule Inhibitors of Shiga Toxin; Vero cells, Shiga toxin protein synthesis inhibition reporter; inhibition, % at 38.7 µM; actives 9.2% (n = 290,000); AID 2315, 2010; in the data active = inhibition mostly above about 28%, no sharp cut-off; inactive = mostly below about 43%
Pf growth 48h = Primary qHTS for delayed death inhibitors of the malarial parasite plastid, 48 hour incubation; P. falciparum luciferase growth in erythrocytes, 48 h; Potency, µM (highest dose often 28.7 µM), hits mostly inhibitors; actives 5.9% (n = 310,000)
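A one-generation exposure of luciferase-tagged malaria parasites in RPMI 1640/Albumax erythrocyte culture, 37 C and 5% CO2. Inhibition is inferred from decreased luminescence after adding detection reagent.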
Pf growth 96h = Primary qHTS for delayed death inhibitors of the malarial parasite plastid, 96 hour incubation; actives 6.9% (n = 320,000); P. falciparum luciferase reporter growth, 96 h; AID 504834, 2011; Potency, µM (doses to about 28.7 µM), actives largely listed as inhibitors
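96 h incubation, 37 C, 5% CO2, of luciferase-reporter P. falciparum-infected RBCs (2% hematocrit, 0.05% parasitemia final) with test compounds; endpoint luminescence.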
CHX counter = Cycloheximide Counterscreen for Small Molecule Inhibitors of Shiga Toxin | cell reporter, cycloheximide protein synthesis inhibition counterscreen | max response, % | actives 12% (n = 300,000); in the data active = max response mostly above about 13%, no sharp cut-off; inactive = mostly below about 14%; also: read at 38.3 µM for the half of the compounds with a filed dose
NS1 function inh = qHTS Assay for Inhibitors of Influenza NS1 Protein Function; actives 0.4% (n = 270,000); Potency, µM (titrated, usually from 46.1 µM); AID 2326, 2010; calls by dose curve; also: actives are rising curves; nearly all actives have a fitted effect of over 50% in size
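Growth recovery, yeast-based: influenza A NS1 expressed in S. cerevisiae causes slow growth, and suppressors are detected by OD600. The parent strain without NS1 is used as positive control.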
Sm TGR block = qHTS Assay for the Inhibitors of Schistosoma Mansoni Peroxiredoxins; actives 3% (n = 360,000); purified TGR, DTNB reduction, TNB absorbance 405 nm; Schistosoma mansoni thioredoxin glutathione reductase (TGR), Q962Y6; Potency, µM (series often up to 114 µM), actives largely listed as inhibitors; also: nearly all actives have a fitted effect of over 60% in size
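First, TGR (20 nM dispensed) and NADPH were mixed with compound. Second, a 15 min room-temperature incubation followed. Third, further NADPH and then DTNB were added to start the reaction. Finally, TNB absorbance was monitored kinetically.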
Each line names hits and unclear results; the compound was inactive in the other large screens. Unless noted, calls follow the shape of the dose curve; as a rule, active = well fitted curve in the direction sought with a large enough effect; inconclusive = small, poorly fitted or top-dose-only effect, or another doubt; inactive = no such curve, though single readings can be large; an effect the other way counts as inactive or inconclusive.

CSc1ccc(CN2CCN(S(=O)(=O)Cc3ccccc3)CC2)cc1	none
CCc1cc(Cn2nc(-c3ccccc3)cc2C(=O)NCC2CC2)on1	Pf growth 48h inconclusive, Pf growth 96h inconclusive (no result: Shiga inhibitor, CHX counter, NS1 function inh)
COC(=O)/C(=C(/F)Sc1cc(C)c(O)c(C)c1)C(F)(F)F	Pf growth 48h 9.3µM, Sm TGR block inconclusive (no result: Pf growth 96h)
CCN(CC)c1ccc(NC(=O)/C=C\c2ccccc2Cl)cc1	Shiga inhibitor 64.3, Pf growth 48h inconclusive, Pf growth 96h 1.04µM, CHX counter 27.3
Cc1ccc(CN2C(=O)C(O)(c3c(C)[nH]c4ccccc34)c3ccccc32)cc1 (stereo not drawn)	none (no result: Shiga inhibitor, Pf growth 48h, Pf growth 96h, CHX counter, NS1 function inh)
COc1ccc(NC2=CC(c3ccc(OC)cc3)N(c3ccc(OC)cc3)C2=O)cc1 (stereo not drawn)	none (no result: Sm TGR block)
N#Cc1cccc(Oc2ccc(-c3cnc4ccccc4n3)cc2)c1C#N	Pf growth 96h inconclusive
N#Cc1cc2c(=O)n3ccccc3nc2n(-c2nnc(SCc3ccc(F)cc3)s2)c1=O	none (no result: Shiga inhibitor, Pf growth 48h, Pf growth 96h, CHX counter, NS1 function inh)
Cc1ccc(C(=O)Nc2ccc3c(c2)OCO3)cc1Cl	Shiga inhibitor 168, Pf growth 96h inconclusive, CHX counter 51
Cc1cc(CN2CCN(CCC#N)CC2)c(O)c(C2(C)CCCCC2)c1	Pf growth 48h 9.3µM
CC(C)c1ccc(NC(=O)c2cc(S(=O)(=O)N(C)C3CCCCC3)ccc2F)cc1	none (no result: Shiga inhibitor, Pf growth 48h, Pf growth 96h, CHX counter, NS1 function inh)
Fc1ccc(-n2nnc(-c3cccnc3Cl)n2)cc1	Shiga inhibitor 89, CHX counter 54
CC(=O)c1ccc(NC(=S)NC(=O)/C=C/c2ccc(F)cc2)cc1	Pf growth 96h inconclusive, CHX counter 20
Cc1occc1-c1nc(-c2ccccn2)no1	Shiga inhibitor 68, CHX counter 26
Cc1ccc(-c2nc(NCC3CCCO3)sc2C)cc1 (stereo not drawn)	Shiga inhibitor 69, Pf growth 48h inconclusive, Pf growth 96h inconclusive, CHX counter 32 (no result: NS1 function inh)
Cc1ccccc1N(CC(=O)NCc1ccco1)C(=O)CNS(=O)(=O)c1ccc(F)cc1	Sm TGR block 40µM
O=C(NC12CC3CC(CC(C3)C1)C2)c1ccc(COc2ccc(Cl)cc2[N+](=O)[O-])o1	Pf growth 48h inconclusive, Pf growth 96h inconclusive
COc1cc(NC(=O)c2cnc(N)s2)cc(C(=O)Nc2cccc(C(F)(F)F)c2)c1	Pf growth 48h 2.62µM, Pf growth 96h 3.29µM
CCN(CC)C(=O)CC(c1ccc(N(C)C)cc1)c1c(OC)cc(OC)c2c(-c3ccccc3)cc(=O)oc12 (stereo not drawn)	Pf growth 48h 3.7µM, Pf growth 96h 2.08µM
COc1ccccc1N1CCN(Cc2cccc(OC)c2OC)CC1	none (no result: Pf growth 96h)
CN(C)c1ccc(/C=N/NC(=O)CCCO)cc1	Shiga inhibitor 63, CHX counter 41 (no result: NS1 function inh)
Cc1ccc(N2C(=O)CC(Sc3nc(-c4ccccc4)c4cc(Cl)ccc4n3)C2=O)c(C)c1 (stereo not drawn)	none
Cc1ccc2c(c1)-c1nc(-c3ccccc3)cc(-c3ccccc3)c1CO2	none (no result: Shiga inhibitor, Pf growth 48h, Pf growth 96h, CHX counter, NS1 function inh)
CC(C)(C)OC(=O)N1CCC(c2c(C(=O)NCCN3CCc4ccccc4C3)cnn2-c2ccc(F)cc2)CC1	none (no result: Shiga inhibitor, Pf growth 48h, Pf growth 96h, CHX counter, NS1 function inh)
CCOC(=O)N1CCC(NC(=O)CC2C(=O)NCCN2Cc2ccccc2)CC1 (stereo not drawn)	Pf growth 96h 9.28µM, Sm TGR block inconclusive
CC(=O)Nc1ccc(C(=O)Nc2ccc(S(=O)(=O)NCC3CCCO3)cc2)cc1 (stereo not drawn)	Pf growth 48h 13.1µM, NS1 function inh inconclusive
Cc1nn(-c2ccccc2)c(N)c1N=Nc1cccc(S(=O)(=O)N2CCOCC2)c1	Pf growth 48h inconclusive
CCCCCC(=O)Nc1ccc(N2CCN(CC)CC2)c(Cl)c1	Shiga inhibitor 103, CHX counter 60
S=C(Nc1ccc2nsnc2c1)N1CCCCCC1	Pf growth 48h inconclusive
O=C(NC1CCCCC1)C(c1ccc2ncccc2c1)N(Cc1ccc2c(c1)OCO2)C(=O)c1ccc2c(c1)OCCO2 (stereo not drawn)	Pf growth 48h 7.4µM, Pf growth 96h inconclusive
O=C(O)CNC(=O)C(c1ccccc1)c1ccccc1	Pf growth 48h 13µM
CCn1ncc(NC(=S)Nc2ccc3c(c2)OCO3)c1C(N)=O	Shiga inhibitor 68, CHX counter 15 (no result: NS1 function inh)
CCOC(=O)c1c(NC(=O)/C=C/C(=O)O)sc(C)c1-c1ccc(C(C)(C)C)cc1	Pf growth 48h 1.7µM
Cc1ccc(C2CC(=O)N3CN(Cc4ccco4)CSC3=C2C#N)cc1 (stereo not drawn)	Pf growth 48h inconclusive, Pf growth 96h inconclusive
O=C(CSc1nnc(-c2ccncc2)o1)Nc1ccccc1C(F)(F)F	Pf growth 48h inconclusive
c1ccc(Nc2nc(Nc3ccccc3)nc(N3CCNCC3)n2)cc1	Pf growth 48h inconclusive, Pf growth 96h 9.3µM
O=C(NC1CCCC1)C(c1ccc(F)cc1)N(Cc1ccc(F)cc1)C(=O)c1ccn[nH]1 (stereo not drawn)	none
CC(C)Cc1nnc(NC(=O)C2CC(=O)N(c3ccc4c(c3)OCCO4)C2)s1 (stereo not drawn)	none (no result: Shiga inhibitor, CHX counter, NS1 function inh)
Cc1ccc(C(=O)NC2CCCCNC2=O)cc1 (stereo not drawn)	Shiga inhibitor 94, CHX counter 29
c1ccc(-c2oc3ncnc(NCCCn4ccnc4)c3c2-c2ccccc2)cc1	Pf growth 48h 13.1µM
CC(OC(=O)c1ccc(NS(=O)(=O)c2ccc3[nH]c(=O)[nH]c3c2)cc1)C(=O)Nc1ccc(Cl)cc1 (stereo not drawn)	Pf growth 48h 0.83µM, Pf growth 96h 0.59µM
Cc1nn(Cc2ccccc2)c(Cl)c1C(=O)NCCc1ccccc1	Shiga inhibitor 60, CHX counter 56
Cc1ccc(-c2noc(-c3c(C)noc3C)n2)cc1	none
Cc1cccc(Nc2c([N+](=O)[O-])c(=O)oc3ccccc23)c1	Pf growth 48h inconclusive, Pf growth 96h inconclusive
COc1ccccc1CN(CC(=O)NCc1ccco1)C(=O)CNS(=O)(=O)c1ccccc1	Sm TGR block 50µM (no result: Pf growth 96h)
Cc1cccc(CCNC(=O)c2cc(S(=O)(=O)N3CCCCC3)c[nH]2)c1	Pf growth 48h inconclusive, Pf growth 96h inconclusive
CC(CC(=O)c1cccs1)CC(=O)c1cccs1	Shiga inhibitor active, CHX counter 56
Cc1ccc2onc(CNC(=O)N(C)Cc3ccccc3)c2c1	none (no result: Shiga inhibitor, Pf growth 48h, Pf growth 96h, CHX counter, NS1 function inh)
CC1CCN(C(=O)CSc2nnc3ccc(-c4cccnc4)nn23)CC1	Pf growth 96h inconclusive (no result: Shiga inhibitor, CHX counter, NS1 function inh)
O=C(NC1CCCc2ccccc21)C1CCC(CNc2c(N3CCOCC3)c(=O)c2=O)CC1 (stereo not drawn)	Pf growth 96h 10µM
Cc1ccc(S(=O)(=O)NC2=C(N3CCN(c4ccccc4F)CC3)C(=O)c3ccccc3C2=O)cc1	Pf growth 48h inconclusive, Pf growth 96h inconclusive
Cc1ccsc1C(=O)OCC(=O)NC1CCCCC1C (stereo not drawn)	none (no result: Shiga inhibitor, CHX counter, NS1 function inh)
CC(CN1CCCCC1)OC(=O)c1ccc(Cl)cc1Cl (stereo not drawn)	none
CN(C)c1ccc(NC(=O)/C=C/c2ccccc2Cl)cc1	Shiga inhibitor 80.1, Pf growth 48h inconclusive, Pf growth 96h inconclusive, CHX counter 31.8
COc1ccccc1C(=O)NC(=O)OCCn1c(C)cnc1[N+](=O)[O-]	Pf growth 96h 9.3µM (no result: NS1 function inh)
CCCCOc1ccccc1C(=O)N(Cc1ccc(C)o1)C1CCS(=O)(=O)C1 (stereo not drawn)	Sm TGR block inconclusive
COc1ccc(-c2nc3ccccc3c(=O)n2NC(=S)N(C)C)cc1	none

Screens (PubChem BioAssay)
